Experimental findings from PubChem BioAssay AID1259421 (Broad Institute, 2018) are described below.

Each structure is given as a SMILES string. Several values for one entry are separate records, joined by “and”; a condition that tells them apart may be missing. Equal entries are not always repeated. The whole screen tested about 6,400 compounds, of which about 610 (9.5%) were called active. No stated cut-off is given here; in the data, active means activity change below about -70%; inconclusive means no clear call, values can overlap the other calls; inactive means above that. Only a selection was taken, and actives are over-represented in it overall. Some structures have more than one record in an assay (separate samples or runs), and their calls can disagree.

This experiment is described as follows: T. gondii ME49Luc in HeLa cells, luciferase assay, 72 h, no IFN-y (AID 1259421). The settings on record: stronger effect = lower value, concentration not given here.
As for `CCCCCCCCCCCCCCCCCCOC[C@H](COP(=O)(O)OCC[N+](C)(C)C)OC`, the activity change, negative = inhibition is 5.04% (inactive).
For the compound `Cn1cnc2cc3c(Nc4cccc(Br)c4)ncnc3cc21`, the activity change, negative = inhibition was -18.1% (inactive).
Regarding `Cc1cc(C)c(N(Cc2ccccc2)S(=O)(=O)c2ccc(OCCNC(=O)c3cc4ccccc4o3)cc2)c(C(=O)NO)c1`, the activity change, negative = inhibition is -49.7% (inactive).
With `CCCCCCCCNC(=O)C(Cc1ccc(OCc2ccncc2)cc1)NC(=O)C1CCC(CN)CC1` (centres undefined), the activity change, negative = inhibition was 20.5% (inactive).
Consider `COc1cc2nccc(Oc3ccc(NC(=O)C4(C(=O)Nc5ccc(F)cc5)CC4)cc3)c2cc1OC`, for which the activity change, negative = inhibition is -93.3% (active).
In the case of `CN1CCN(C2=Nc3cc(F)ccc3Cc3ccccc32)CC1`, the activity change, negative = inhibition was -3.95% (inactive).
With `Cc1[nH]c(/C=C2\C(=O)Nc3ccccc32)c(C)c1CCC(=O)O`, the activity change, negative = inhibition was 7.07% (inactive).
As for `CN1CCN(C(=O)c2nc3ccc(Cl)cc3[nH]2)CC1`, the figure is 1.51% (inactive) and 15.6% (inactive); as for `Cn1cc(C2=C(c3ccc(Cl)cc3Cl)C(=O)NC2=O)c2ccccc21`, -12.4% (inactive) and -8.86% (inactive).
As to `c1cc2c(cc1C1CCCCC1)c1c3n2CCNC3CCC1` (centres undefined), the activity change, negative = inhibition is 23.6% (inactive) and 27.3% (inactive).
`COC(=O)Cc1cccn1C`: the activity change, negative = inhibition was 10.9% (inactive).
As for `CC(N)=NCCCC[C@H](N)C(=O)O`, the activity change, negative = inhibition is 11.5% (inactive).
Turning to `CC[C@@H]1Cn2c(c3nc(-c4ccccc4)nc-3n(C)c2=O)N1`, the activity change, negative = inhibition is 8.44% (inactive) and 12.6% (inactive).
`CC(=O)N[C@H](Cc1c[nH]c2ccccc12)C(=O)OCc1cc(C(F)(F)F)cc(C(F)(F)F)c1`: the activity change, negative = inhibition is 6.34% (inactive).
Regarding `Nc1nc(F)nc2c1ncn2[C@@H]1O[C@H](CO)[C@@H](O)[C@@H]1O`, the activity change, negative = inhibition is -26.8% (inactive).
With `CNC1CCCN(c2c(F)cc3c(=O)c(C(=O)O)cn(C4CC4)c3c2OC)C1` (centres undefined), the activity change, negative = inhibition was 0.884% (inactive).
Consider `Fc1ccc(C(c2ccccc2)(c2ccccc2F)n2ccnc2)cc1` (centres undefined), for which the activity change, negative = inhibition was -44.6% (inactive).
As for `CC1(c2ccccc2)OC(C(=O)O)=CC1=O` (centres undefined), the figure is 15.7% (inactive).
As to `CC(C)Oc1ccc(-c2cnc3c(-c4ccnc5ccccc45)cnn3c2)cc1`, the activity change, negative = inhibition is -49.1% (inactive).
Consider `CC(C)CCN1c2nc(Nc3cc(F)c(O)c(F)c3)ncc2N(C)C(=O)C1C` (centres undefined), for which the activity change, negative = inhibition was -84.4% (active).
As to `C[C@H](Oc1cc(-c2cnn(C3CCNCC3)c2)cnc1N)c1c(Cl)ccc(F)c1Cl`, the activity change, negative = inhibition is -84.6% (active) and 9.96% (inactive).
As for `CC1(C)CC[C@]2(C(=O)O)CC[C@]3(C)C(=CCC4[C@@]5(C)CC[C@@H](O)C(C)(C)C5CC[C@]43C)C2C1` (some centres undefined), the activity change, negative = inhibition is 10.1% (inactive).
On to `Cc1cc(OCC(=O)O)cc(C)c1Cc1ccc(O)c(C(C)C)c1`, for which the activity change, negative = inhibition is 1.47% (inactive).
As for `Cc1ccc(C(=O)Nc2ccc(CN3CCN(C)CC3)c(C(F)(F)F)c2)cc1C#Cc1cnc2[nH]ncc2c1`, the figure is -89.3% (active); as for `NC(=O)C1CC2(NC(=O)NC2=O)c2cc(F)ccc2O1` (centres undefined), 12.6% (inactive); as for `CCN1CCN(Cc2ccc(Nc3ncc(F)c(-c4cc(F)c5nc(C)n(C(C)C)c5c4)n3)nc2)CC1`, -82.7% (active).
In the case of `CCN(Cc1ccccc1)C(=O)Cn1c(=O)n(C)c2cnc(-c3ccccc3)nc21`, the activity change, negative = inhibition is 9.96% (inactive).
Turning to `CCC(C)[C@H]1O[C@]2(CC[C@@H]1C)C[C@@H]1C[C@@H](C/C=C(\C)[C@@H](OC3C[C@H](OC)C(O[C@H]4C[C@H](OC)[C@@H](O)[C@H](C)O4)[C@H](C)O3)[C@@H](C)/C=C/C=C3\CO[C@@H]4[C@H](O)C(C)=C[C@@H](C(=O)O1)[C@]34O)O2` (some centres undefined), the activity change, negative = inhibition was -67.1% (inactive).
On to `Cc1[nH]cnc1CN1CCc2c(c3ccccc3n2C)C1=O`, for which the activity change, negative = inhibition is 17% (inactive).
Consider `CCCCCOC(=O)Nc1nc(=O)n([C@@H]2O[C@H](C)[C@@H](O)[C@H]2O)cc1F`, for which the activity change, negative = inhibition was -63.1% (inactive) and -62.7% (inactive).
For `CC(C)C[C@H](NC(=O)[C@@H](O)[C@H](N)Cc1ccccc1)C(=O)O`, the activity change, negative = inhibition was -0.518% (inactive) and 15% (inactive).
As for `COc1ccc(C(=O)c2ccc(O)cc2)c(O)c1O`, the figure is -0.363% (inactive).
Consider `O=C(O)C1[O][Sb]2([O][Sb]34[O]C(C(=O)O)C([O]3)C(C(O)CO)[O]4)[O]C(C(O)CO)C1[O]2` (centres undefined), for which the activity change, negative = inhibition was -75.8% (active).
With `C=CCN1CCc2nc(N)sc2CC1`, the activity change, negative = inhibition is 0.82% (inactive).
For `CCCCCN(CCCOC)C(=O)[C@@H](CCC(=O)O)NC(=O)c1ccc(Cl)c(Cl)c1`, the activity change, negative = inhibition was 5.05% (inactive).
`N[C@](CC1c2ccccc2Oc2ccccc21)(C(=O)O)[C@H]1C[C@@H]1C(=O)O`: the activity change, negative = inhibition is 6.02% (inactive).
For the compound `C[C@@]1(c2nc3c(C(N)=O)cccc3[nH]2)CCCN1`, the activity change, negative = inhibition is 0.526% (inactive).
As for `CN(C)CCCCC(=O)Nc1ccc(NC(=S)NC(=O)c2ccc(C(C)(C)C)cc2)cc1`, the figure is 78.2% (inactive).
As for `C=C[C@@]1(C)CC(=O)[C@@]2(O)[C@](C)(O1)[C@@H](O)[C@@H](O)C1C(C)(C)CC[C@H](O)[C@@]12C` (some centres undefined), the figure is 11.2% (inactive).
Under `CCCCCCNC(=O)n1cc(F)c(=O)[nH]c1=O` stands -97.3% (active); under `C[C@H]1CC[C@@]2(OC1)O[C@H]1C[C@H]3[C@@H]4CC[C@@H]5C[C@@H](O)CC[C@]5(C)[C@H]4CC[C@]3(C)[C@H]1[C@@H]2C`, 10.8% (inactive).
Take `O=c1[nH]c(=O)c2ccccc2o1`: the activity change, negative = inhibition is 7.04% (inactive) and -95.9% (active).
As for `NC(N)=NCCNS(=O)(=O)c1cccc2cnccc12`, the figure is 0.419% (inactive) and 15.9% (inactive); as for `CC12C=CCC1C1CCC3CC(=O)CCC3(C)C1CC2` (centres undefined), 14.3% (inactive); as for `CC(C)(C)n1nc(-c2cccc3ccccc23)c2c(N)ncnc21`, -64.8% (inactive) and -76.3% (active).
Turning to `NC(=O)c1ccc([N+](=O)[O-])cc1Cl`, the activity change, negative = inhibition was 17.4% (inactive) and 18.6% (inactive).
On to `CCCCCCCCCCCCCCCC[n+]1ccccc1`, for which the activity change, negative = inhibition is -12.3% (inactive) and -82.5% (active).
As for `COC1C(O)[C@@H](O)C(O)C(O)[C@H]1O` (some centres undefined), the activity change, negative = inhibition was 4.8% (inactive).
Regarding `O=C(O)c1ccc2cc(-c3ccc(O)c(C45CC6CC(CC(C6)C4)C5)c3)ccc2c1`, the activity change, negative = inhibition is -56% (inactive).
